Data published in PubChem BioAssay AID651658 (Broad Institute, 2012).
The campaign covered roughly 340,000 compounds. About 5,100 (1.5%) were called active. Only a selection was taken, and actives are over-represented in it overall. Unmarked numbers belong to inactive results.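 The calls were made as follows: active = mean Tm shift, scaled 0 neutral to 100 positive control, at about 1.3% or above, every replicate too (limit read from the data); inconclusive = no clear call, values can overlap the other calls; inactive = the rest.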

What follows are compounds tested against Fibroblast growth factor 22 (Homo sapiens) (UniProt Q9HCT0) (assay: binders of human FGF22 protein, primary screen, FGF22 synaptogenesis inhibitor project, biophysical, thermal shift, single point (AID 651658)). Conditions: recombinant FGF22 thermal shift, SYPRO orange fluorescence; at 9.99 µM; hits give high values; percent of sucrose octasulfate shift, DMSO zero.
Sequence of Fibroblast growth factor 22 (Homo sapiens) (Q9HCT0 whole entry, looked up): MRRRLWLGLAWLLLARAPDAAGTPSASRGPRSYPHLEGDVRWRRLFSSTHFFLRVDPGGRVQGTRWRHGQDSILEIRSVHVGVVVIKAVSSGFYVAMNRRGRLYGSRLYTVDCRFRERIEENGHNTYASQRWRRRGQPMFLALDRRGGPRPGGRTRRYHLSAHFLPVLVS

| SMILES | activity (Tm shift, normalised) |
| --- | --- |
| CCC(C)(C)NC(=O)C(c1cccc(OC)c1OC)N(CC(C)C)C(=O)CCC(=O)Nc1cc(C)on1 (stereo unspecified) | 43% (active) |
| O=C(Cc1ccncc1)NCC[C@H]1CC[C@@H](NC(=O)Nc2ccc(Cl)cc2)[C@@H](CO)O1 | -0.005% |
| C[C@H]1CN([C@@H](C)CO)C(=O)c2c(c3ccccc3n2C)-c2ccccc2CO[C@@H]1CN(C)Cc1ccc2c(c1)OCCN2C | -0.115% |
| CN1[C@H](C(=O)N2CCc3ccccc3C2)[C@@H](CO)[C@@H]2Cn3c(ccc(-c4cncnc4)c3=O)[C@@H]21 | 0.086% |
| Cn1c(CCN2CCN(c3ccccn3)CC2)nc2cc(NS(=O)(=O)c3ccc(F)cc3)ccc21 | -0.195% |
| Cc1nonc1C1CCCN1Cc1nc(-c2ccc(F)cc2F)oc1C (stereo unspecified) | 43.2% (active) |
| Cc1ccc(-c2ccc3c(c2)O[C@H](CN(C)C(=O)CC2CC2)[C@@H](C)CN([C@H](C)CO)S3(=O)=O)cc1 | -0.566% |
| O=C(CCC(=O)c1cccs1)Nc1nc2ccccc2s1 | 0.414% |
| CN(C)C(=O)c1ccc(NC(=O)COC(=O)c2cc3c(s2)CCCCC3)cc1 | 0.188% |
| COc1ccc2c3c([nH]c2c1)[C@H](CO)N(Cc1ccccc1Cl)CC31CN(C(=O)C2CC2)C1 | 0.006% |
| COCc1cn(CC[C@H]2CC[C@H](NC(=O)Nc3ccc4c(c3)OCO4)[C@@H](CO)O2)nn1 | -0.239% |
| CC(C)c1cn([C@H]2C[C@@H]3O[C@H](CO)CC[C@@H]3O[C@@H]2CCc2ccc(C#CC3CCCCC3)cc2)nn1 | 0.095% |
| Cc1cc(Cl)ccc1OCCCC(=O)Nc1cccc(-n2cnnn2)c1 | 0.032% |
| O=C(OCC(=O)N1CCN(C(=O)c2ccco2)CC1)c1cccc(O)c1 | 0.05% |
| CC1CN(C(=O)COC(=O)c2cccc(NS(=O)(=O)c3ccccc3)c2)CC(C)O1 (stereo unspecified) | 43% (active) |
| Cc1ccc(S(=O)(=O)N(C)C[C@@H]2Oc3ccc(NS(=O)(=O)c4cccs4)cc3C(=O)N([C@@H](C)CO)C[C@H]2C)cc1 | -0.456% |
| COc1ccc(CC2(CO)CCN(Cc3cnn(C)c3)CC2)cc1 | 0.198% |
| Cc1cccc(CN2CCN(C3CN(Cc4ccccc4)S(=O)(=O)C3)CC2)c1 (stereo unspecified) | -0.158% |
| CC=Cc1ccc2n(c1=O)C[C@@H]1[C@@H](CO)[C@H](C(=O)NCCC)[C@H]2N1C(=O)C1CC1 (mixture of isomers) | -0.404% |
| O=C(C[C@@H]1C[C@@H]2c3cc(NC(=O)c4ccc5c(c4)OCO5)ccc3O[C@@H]2[C@H](CO)O1)NCCc1ccccc1 | 0.032% |
| Cc1ccc2[nH]cc(CCNC(=O)C3CCCCC3)c2c1 | -0.161% |
| CC(C)Oc1ccccc1C(=O)NC(CO)C(=O)O (stereo unspecified) | 42.8% |
| COc1cc(CN(C)Cc2nc3cc(C(F)(F)F)ccc3c(=O)[nH]2)ccc1OC(F)F | -0.382% |
| C[C@@H]1CN([C@H](C)CO)C(=O)Cc2cc(NC(=O)Cn3cnnn3)ccc2O[C@H]1CN(C)Cc1ccc(C(F)(F)F)cc1 | 1.38% (active) |
| COc1ccc2c3c([nH]c2c1)[C@H](CO)N(C(=O)C1CCOCC1)CC31CN(S(C)(=O)=O)C1 | -0.085% |
| COC(=O)[C@@H]1[C@@H](CO)[C@@H]2Cn3c(ccc(-c4ccccc4)c3=O)[C@@H]2N1C(=O)C1CC1 | -0.013% |

| SMILES | activity (Tm shift, normalised) |
| --- | --- |
| CC(C)NC(=O)N(C)C[C@@H]1OCCCC[C@@H](C)Oc2ccc(NC(=O)NC3CCCCC3)cc2C(=O)N([C@@H](C)CO)C[C@@H]1C | -0.284% |
| COc1ccc2c3c(n(C)c2c1)[C@@H](CO)N(C(=O)C1CC1)CC31CN(C(=O)C2CCOCC2)C1 | -0.006% |
| CCCNC(=O)C[C@@H]1C[C@H]2c3cc(NC(=O)Nc4ccccc4F)ccc3O[C@H]2[C@H](CO)O1 | -0.607% |
| Cc1ccc(S(=O)(=O)Oc2ccc(/C=N/NC(=O)c3ccncc3)cc2)cc1 | 0.38% |
| Cc1noc(C)c1NC(=O)N(C)C[C@H]1OCCCC[C@H](C)Oc2ccc(NC(=O)Cc3ccccc3)cc2C(=O)N([C@H](C)CO)C[C@@H]1C | 1.07% |
| CNC[C@H]1Oc2ncc(-c3ccccc3F)cc2C(=O)N([C@H](C)CO)C[C@H]1C | -0.078% |
| CCOc1ccc(NC(=O)CC2C(=O)N(c3ccccc3)C(=O)N2CCOC)cc1 (stereo unspecified) | -0.014% |
| S=C(Nc1ccc(Cl)cc1Cl)N1CCCC1 | -0.146% |
| CN(C)C(=O)c1cccc(-c2ccccc2[C@@H]2[C@@H](CO)N(C(=O)C3CCCCC3)[C@H]2C#N)c1 | 0.22% |
| O=C(CNC(=O)c1cccnc1)N/N=C/c1cc(Br)c(O)c(Br)c1 | 0.674% |
| COc1ccccc1NC(=O)CN(c1ccccc1OC)S(=O)(=O)c1ccccc1 | -0.013% |
| O=C(C1CCCC1)N1[C@H](CO)[C@@H]2c3ccccc3N(S(=O)(=O)c3ccccc3)C[C@@H]21 | 0.581% |
| O=C(O)CSCC(=O)Nc1ccc(C(F)(F)F)cc1 | 43% (active) |
| COc1ccc2c3c(n(C)c2c1)[C@H](CO)N(CC1CC1)CC31CCN(C(=O)c2ccccc2)CC1 | -0.078% |
| COc1ccc(CNC(=O)CN2C(=O)c3ccccc3S2(=O)=O)cc1 | 0.05% |
| Cc1ccc(OCCCC(=O)Nc2ccc(S(=O)(=O)Nc3cc(C)nc(C)n3)cc2)cc1 | -0.115% |
| Cc1ccccc1NC(=O)NC1(C(=O)N2CCCC2)CCCCC1 | 43.5% (active) |
| COc1cccc(NC(=O)C/C(C)=N/NC(=O)C2CCCCC2)c1 | -0.252% |
| CCC(C)N(C(=O)CSc1nnnn1-c1ccccc1OC)C1CCS(=O)(=O)C1 (stereo unspecified) | -0.269% |
| COc1cc(C(=O)Nn2c(CC(C)C)nc3ccccc3c2=O)cc(OC)c1OC | 0.375% |
| CC1CCN(S(=O)(=O)c2ccc3[nH]c(=O)ccc3c2)CC1 | 43.3% (active) |
| S=c1[nH]nc(COc2ccccc2)n1-c1ccccc1 | 43.8% (active) |
| Cc1cc([N+](=O)[O-])nn1CC(=O)Nc1ccc(Cc2ccncc2)cc1 | 43.3% (active) |
| C[C@H](CO)N1C[C@H](C)[C@H](CN(C)CC2CCCC2)Oc2ncc(-c3ccc(F)cc3)cc2C1=O | -0.41% |
| COc1cc(C=O)c(Br)cc1OCC(=O)NCc1ccccc1 | -0.006% |
| OCC1(Cc2ccccc2)CCN(Cc2cc3ccccc3o2)CC1 | 42.4% |

| SMILES | activity (Tm shift, normalised) |
| --- | --- |
| O=C(O)CCC(=O)N(Cc1ccccc1)Cc1ccccc1 | -0.007% |
| C[C@@H]1CN([C@@H](C)CO)C(=O)c2cc(NC(=O)CCCCCC(=O)Nc3ccccc3N)ccc2O[C@@H](C)CCCCO[C@@H]1CN(C)CC1CCCCC1 | -0.209% |
| CO[C@@H]1CN(C)C(=O)c2cc(NC(C)=O)ccc2OC[C@H](C)N(C(=O)CC2CC2)C[C@@H]1C | 0.119% |
| C[C@H](CO)N1C[C@H](C)[C@H](CN(C)S(=O)(=O)c2ccccc2C#N)OCc2cn(nn2)CCCC1=O | -0.183% |
| O=C(C[C@H]1C[C@H]2c3cc(NC(=O)Nc4ccccc4F)ccc3O[C@H]2[C@H](CO)O1)NCc1ccccn1 | 0.07% |
| Cc1cc([N+](=O)[O-])ccc1NS(=O)(=O)c1ccccc1 | 1.12% |
| CCCNC(=O)N1CC2(CCN(C(=O)C3CC3)CC2)c2c([nH]c3cc(OC)ccc23)[C@H]1CO | -0.002% |
| Cc1ccc(NC(=O)CSc2nnc(CNC(=O)c3ccccc3F)o2)cc1 | 44% (active) |
| C[C@H]1CN([C@@H](C)CO)C(=O)c2cc(-c3ccccc3)cnc2O[C@H]1CN(C)C(=O)C1CCOCC1 | 0.036% |
| CC(C)c1ccc(C2C(C#N)=C(N)Oc3c2oc(CO)cc3=O)cc1 (stereo unspecified) | -0.049% |
| COc1ccc(-c2cc(=O)oc3cc(OCC(=O)N[C@@H](Cc4c[nH]c5ccccc45)C(=O)O)ccc23)cc1 | 2.9% (active) |
| COc1ccc2c3c(n(C)c2c1)[C@@H](CO)N(Cc1ccncc1)CC31CN(C(=O)C2CCC2)C1 | -0.256% |
| CCC(=O)N1[C@@H](CO)[C@@H]2c3ccccc3N(C(=O)c3cnccn3)C[C@@H]21 | -0.28% |
| O=C(C[C@@H]1CC[C@@H]2[C@H](COC[C@H](O)CN2S(=O)(=O)c2ccc(Oc3ccccc3)cc2)O1)NCCN1CCCCC1 | 0.107% |
| C[C@H](NC(=O)C[C@H]1CC[C@H]2[C@@H](COC[C@H](O)CN2C(=O)Nc2cccc(Cl)c2)O1)c1ccccc1 | 0.797% |
| O=C(NCC1CCCO1)/C(=C/c1ccc(Cl)cc1)NC(=O)c1ccccc1 (stereo unspecified) | -0.33% |
| COc1ccc2c3c(n(C)c2c1)[C@@H](CO)NCC31CCN(CC2CCCC2)CC1 | -0.076% |
| NS(=O)(=O)c1ccc(NC(=O)COC(=O)CCc2c[nH]c3ccccc23)cc1 | 43.3% (active) |
| NC(=O)N1CCc2ccccc21 | 43.1% (active) |
| CC(=O)c1c(-c2ccccc2)c2ccccc2[nH]c1=O | 43.2% (active) |
| CCCc1cn(CC[C@H]2CC[C@@H](NS(=O)(=O)c3ccccc3Cl)[C@@H](CO)O2)nn1 | -0.219% |
| CCOc1ccc(/C=C(/C#N)c2nnc(N3CCOCC3)n2-c2ccccc2)cc1OC | -0.121% |
| COc1cc(Cl)c(C)cc1NC(=O)CN1CCCCCC1 | -0.091% |
| O=C(N/N=C/c1ccc(OCc2ccccc2)cc1)c1ccc(O)cc1 | 2.5% (active) |
